Screening data as filed in PubChem BioAssay.
Sampled rows, rich in hits. Any-hit rate of the full collection: about 9%.
Luc counter: counter-screen: inhibitors of Kinase-Glo firefly luciferase; actives 0.28% (n = 200,000); Potency, µM (doses to about 38.3 µM), actives largely listed as inhibitors; Kinase-Glo luciferase, ATP luminescence, 8 min; note: nearly all actives have a fitted effect of over 60% in size
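Luminescence was the read-out, taken after 8-minute incubation at ambient temperature. Luciferase turned over luciferin with 10 uM ATP in imidazole pH 7.2 buffer containing KCl, MgCl2, Tween 20 and BSA.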
LMNA splice mod: modulators of lamin A splicing; actives 0.01% (n = 200,000); Potency, µM (top dose mostly 46.1 µM), hits mostly inhibitors; HeLa LMNA splicing GFP/RFP minigene ratio, 48 h; active = well fitted inhibition curve with a large enough effect in the signal ratio, with a control signal flat, not every such curve was filed as active; inconclusive = small, poorly fitted or top-dose-only effect, or effect the other way, or a change in a side signal; the % refers to the signal ratio
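S3 HeLa cells stably expressing lamin A-EGFP splicing minigene plus DsRed2, 600 cells/well, 48 h compound exposure at 37C. Laser-scanning cytometry; analysed as GFP (500-530 nm)/RFP (575-640 nm) total intensity ratio; 0.5% DMSO vehicle.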
HPGD inh: inhibitors of human 15-hydroxyprostaglandin dehydrogenase (HPGD); P15428; purified HPGD, NADH fluorescence kinetic, PGE2 substrate; Potency, µM, most hits filed as inhibitors; actives 4.3% (n = 150,000); active = well fitted inhibition curve with a large enough effect, not every such curve was filed as active; inconclusive = small, poorly fitted or top-dose-only effect, or another doubt; inactive = no such curve, though single readings can be large or run the other way
Target sequence (P15428 whole entry, looked up): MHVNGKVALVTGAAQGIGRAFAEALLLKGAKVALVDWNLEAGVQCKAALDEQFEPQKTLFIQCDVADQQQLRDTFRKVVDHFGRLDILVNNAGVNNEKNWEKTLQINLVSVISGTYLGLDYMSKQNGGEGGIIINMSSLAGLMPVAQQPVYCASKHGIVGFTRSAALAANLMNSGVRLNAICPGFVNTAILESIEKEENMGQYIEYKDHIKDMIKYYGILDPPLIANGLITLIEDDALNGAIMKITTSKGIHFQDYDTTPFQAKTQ
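NADH formation kinetics: reaction with 30 uM PGE2 and 1 mM NAD+ (final), 20 nM enzyme, Tris-HCl pH 8 with Tween 20, after 15 min compound preincubation at room temperature. Fluorescence change, last versus first of five reads.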
HTT ATP protect: cytoprotection in Huntington HTT-Q103 PC12 cell model | AID 1471 | PC12 HTT-Q103 induced, cytoprotection, ATP luminescence, 40 h | actives 0.14% (n = 230,000) | Potency, µM (doses to about 56.4 µM), most hits filed as activators; note: nearly all actives have a fitted effect of over 45% in size
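Readout: ATPlite luminescence (ATP level). Model: stable PC12, inducible Htt exon1 Q103-GFP. Inducer: tebufenozide, 100 nM final. Compounds: dose series. No G418 in medium.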
ALDH1A1 inh: ALDH1A1 (human) enzyme inhibition; actives 7.3% (n = 220,000); Potency, µM (highest dose often 75.3 µM), hits mostly inhibitors; Purified ALDH1A1, NADH fluorescence, propionaldehyde substrate; P00352; active = well fitted inhibition curve with a large enough effect, not every such curve was filed as active; inconclusive = small, poorly fitted or top-dose-only effect, or another doubt; inactive = no such curve, though single readings can be large or run the other way
HTT aggregate: reduces HttQ103-GFP aggregates in PC12 cells; Potency, µM (highest dose often 46.1 µM), actives largely listed as inhibitors; PC12 HttQ103-GFP aggregates, Acumen cytometry, 40 h; actives 1.1% (n = 220,000); AID 1688; note: nearly all actives have a fitted effect of over 60% in size
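Read-out: GFP aggregate count by laser scanning cytometer (488 nm excitation, 500-530 nm emission, 1–25 µm objects >6 SD above background). Cells: PC12, inducible HTTex1-Q103-GFP, 100 nM tebufenozide; compounds titrated.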
Hits are given with their value; - = inactive; ? = inconclusive; . = no result shown; [ ] = remark or other dose. Unless noted, calls come from the whole dose curve; as a rule, active = well fitted curve in the direction sought with a large enough effect; inconclusive = small, poorly fitted or top-dose-only effect, or another doubt; inactive = no such curve, though single readings can be large; an effect the other way counts as inactive or inconclusive.

SMILES	Luc counter	LMNA splice mod	HPGD inh	HTT ATP protect	ALDH1A1 inh	HTT aggregate
COc1ccc(-n2c(C)cc(C=O)c2C)cc1Cl	-	-	18µM	-	1µM	-
COc1ccc(C(=O)COC(=O)CNC(=O)C2CCCCC2)c(OC)c1	-	-	25µM	-	?	-[9.22 µM]
COc1ccc(OC)c(C2/C(=C(/O)c3cnn(-c4ccccc4)c3C)C(=O)C(=O)N2CCN(C)C)c1 (configuration not stated)	-	?	-	-	-	10µM
O=C(CSc1nc2c(sc3ccccc32)c(=O)n1-c1ccccc1)NCc1ccco1	-	?	-	-[10 µM]	11.2µM	-
COc1cccc2cc(C(=O)N3CCC(C)CC3)c(=O)oc12	-	-	13µM	-	?	-
O=C(Nc1ccccc1)c1cccc(N2C(=O)CCC2=O)c1	-	-	-	-	?	-
CC(C(=O)N1CCCc2c1c(=O)oc1ccc(O)cc21)N1CCc2ccccc2C1 (configuration not stated)	.	-	.	-	?	-
CC(C)C(NC=C1C(=O)OC(C)(C)OC1=O)C(=O)O (configuration not stated)	-	-	-	-	8.9µM	-
CCCCCCCNC(=O)c1ccc(N2CCC3(CC2)OCCO3)c([N+](=O)[O-])c1	-	?	-	-[10 µM]	25µM	-
Cc1cc(C)c(S(=O)(=O)c2ccccc2C)c(OCC(C)(C)C)n1	-	-	-	-	13µM	-
CCOc1ccc(-n2c(=S)sc3c(=O)[nH]c(SCC(=O)C(C)(C)C)nc32)cc1	-	.	.	?	7.1µM	?
Cc1cccc(-n2c(-c3csc(C)c3C)n[nH]c2=S)c1	-	-	10µM	.	-	-
COc1ccccc1CC(=O)N1CCN(c2ccc([N+](=O)[O-])cc2)CC1	-	?	.	-[10 µM]	?	-[9.22 µM]
Cc1nc(SCC(=O)Nc2ccc3c(c2)OCCO3)c2oc3ccccc3c2n1	-	-	-	-[0.074 µM]	-	-
Cc1ccc(OCC(=O)N2CCc3ccccc32)cc1	-	?	-	.	-	-
Cc1cccc(C)c1NC(=O)CCCCCNS(=O)(=O)c1ccccc1	-	-	.	.	?	-
COc1ccc2c(c1)Cc1sc(NC(=O)c3ccco3)nc1-2	-	-	-	-	?	-
COc1ccc(C/C(C)=N/NC(=S)Nc2ccc(C)c(C)c2)cc1	.	-	.	-[10 µM]	24µM	?
C/C(=C\CNc1ncnc2c1ncn2[C@@H]1O[C@H](CO)[C@@H](O)[C@H]1O)CO	-	.	-	-	-	.
CC(C)(C)C1CCC(=NNC(=O)CN(c2ccccc2)S(=O)(=O)c2ccccc2[N+](=O)[O-])CC1 (configuration not stated)	-	-	-	.	10µM	-
O=S(=O)(Nc1nc2c(s1)CCCC2)c1ccc(Br)cc1	-	?	-	-[1.9 µM]	13µM	?
COC(=O)C1(C(C[N+](=O)[O-])c2ccc(C)cc2)C(=O)NCC1c1ccco1 (configuration not stated)	.	.	.	-[10 µM]	.	-[9.22 µM]
Oc1cccc(O)c1O	.	?	10µM	-	1.5µM	-
S=C(NCc1ccco1)Nc1cc(-c2ccccc2)[nH]n1	-	?	.	-[10 µM]	1.1µM	-
c1nc(NC2CC2)c2cc(-c3ccoc3)ccc2n1	.	-	.	-	?	.
SMILES	Luc counter	LMNA splice mod	HPGD inh	HTT ATP protect	ALDH1A1 inh	HTT aggregate
CN(C)CCNC(=S)NC1CCCCC1	-	-	.	-[10 µM]	-	-[9.22 µM]
O=C(COc1ccc(Cl)cc1)N1CCN(C(=O)c2cccc(F)c2)CC1	-	-	-	-	14.1µM	-
CC(C)C1Cc2c(sc(NC(=S)NC(=O)c3ccccc3)c2C#N)CO1 (configuration not stated)	-	-	-	-[10 µM]	-	-
CCn1nnc(NC(=O)c2ccc(C(C)(C)C)cc2)n1	-	-	-	-	-	?
O=C(N=Nc1c(O)[nH]c2ccc(Cl)cc12)c1cc(-c2cccs2)nc2ccccc12	-	-	-	.	-	-
O=C(O)CCCNC(=O)/C=C/c1ccco1	.	.	.	-	22.4µM	-
COc1ccccc1NC1SC(=O)N(c2ccccc2)C1=O (configuration not stated)	-	?	-	-[10 µM]	5µM	-
CC1CCCN(C(c2ccccc2)c2sc3ncnn3c2O)C1 (configuration not stated)	.	.	.	-[10 µM]	-	-[9.22 µM]
COc1cccc(/C=N/NC(=O)Cn2nc(C)c([N+](=O)[O-])c2C)c1O	.	?	.	-[10 µM]	-	2.8µM
CCOC(=O)c1cccc(NC(=O)c2cccs2)c1	-	-	-	-[10 µM]	-	-
COc1ccc(O[C@H]2C=C[C@@H](c3ccccc3)O[C@@H]2CO/N=C(\C)CCN2CCc3nc(-c4ccccc4)c(-c4ccccc4)cc3C2)cc1	-	?	-	?	-[13.5 µM]	-
CCC(C)(C)NC(=O)Cc1ccc(C)cc1	-	-	14.1µM	-	-	-[9.22 µM]
COC(=O)C1C(=O)C2=C(CC1C)NC(C)=C(C(=O)OC(C)C)C2c1ccc(C)o1 (configuration not stated)	-	-	-	-	-	-
Cc1nnc(NC(=O)C2C3C=CC(O3)C2C(=O)O)s1 (configuration not stated)	-	-	-	-[10 µM]	28.2µM	-
Cc1cnc(CNc2ncnc3ccc(-c4ccc5c(c4)OCO5)cc23)cn1	.	-	.	-	-	.
COc1ccccc1-c1nn2c(-c3ccccc3Cl)nnc2s1	-	-	-	-	-	-
O=C(N=C1SCC(=O)N1c1ccccc1Cl)c1ccco1	-	-	-	-	-	-
COc1ccccc1N1CCN(C(=O)c2ccc3nc(-c4ccco4)c(-c4ccco4)nc3c2)CC1	-	?	-	-[0.074 µM]	12.6µM	-
CC1CN(C(=O)c2ccc3c(c2)OCO3)CC(C)O1 (configuration not stated)	-	-	25µM	-[10 µM]	-	-
CN(CC(=O)Nc1ccc([N+](=O)[O-])cc1Br)Cc1c(F)cccc1Cl	.	.	.	-[10 µM]	10µM	-[9.22 µM]
COc1cc(Nc2ccccc2Cl)c([N+](=O)[O-])nc1[N+](=O)[O-]	-	-	25.1µM	-	-	-[9.22 µM]
O=c1[nH]c(=O)n(Cc2ccccc2)c2nc(-c3ccco3)cc(C(F)(F)F)c12	-	?	?	-	?	-
C/C(=N\Nc1cc(C)nc(-c2ccccc2O)n1)c1ccccc1	-	.	.	.	-	.
O=C1CN(C(=O)COC(=O)c2ccc(N3CCCCCC3)c([N+](=O)[O-])c2)c2ccccc2N1	.	-	.	-[10 µM]	7.9µM	?
COCCNC(=O)CN(C(=O)CCC(=O)Nc1ccccn1)c1ccccc1F	-	.	.	-	-	0.0045µM
CC(=O)OC(COc1ccccc1)Cn1cnc2cc(C)c(C)cc21 (configuration not stated)	-	.	.	-	-	-
O=C(O)C(Cc1ccccc1)N1C(=O)/C(=C/c2cccc3ccccc23)SC1=S (configuration not stated)	-	-	14µM	-[10 µM]	?	-
CN(Cc1ccccc1)C(=O)c1nn2cccnc2c1Cl	-	.	.	.	?	-
C/C(CC(=O)Nc1ccc(Cl)c(C(F)(F)F)c1)=N\NC(=O)c1ccccc1O	-	?	-	-[10 µM]	-	16µM
